IL1B secr inh: qHTS for Inhibitors of Inflammasome Signaling: IL-1-beta AlphaLISA Primary Screen; THP-1 LPS/ATP IL-1B secretion, AlphaLISA, 16 h; stronger effect = lower value; activity change, % at 57.5 µM; 360,000 tested, 4.7% active; AID 743279, 2014; in the data active means activity change below about -50%; inconclusive means mostly about -30% to -49%
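THP-1 cells pretreated 1 hr with compounds (up to 57.5 uM final), then stimulated with LPS (250 ng/mL final) plus ATP (1.25 mM final); secreted IL-1B measured by AlphaLISA after 16 hr, decreased signal indicating inhibition.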
Chronic BCR inh: qHTS Assay to Find Inhibitors of Chronic Active B-Cell Receptor Signaling; ABC-DLBCL IkBa-CBG/CBR reporter, luminescence ratio, 4 h; Potency, µM (top dose mostly 46.1 µM), most hits filed as inhibitors; 340,000 tested, 0.05% active; AID 493014, 2011; active means well fitted inhibition curve with a large enough effect in the signal ratio, with a control signal flat, not every such curve was filed as active; inconclusive means small, poorly fitted or top-dose-only effect, or effect the other way, or a change in a side signal; the % refers to the signal ratio
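Cell line TMD8 (human ABC DLBCL), stably expressing tet-inducible CBG68-IkBa fusion and CBR; IMDM/0.5% FBS; cpd up to 46 uM; dox induction, 4 h, 37C/5% CO2; dual luminescence; green/red ratio; MG132 control.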
DT40 TDP1 no CPT: qHTS for Inhibitors of human tyrosyl-DNA phosphodiesterase 1 (TDP1): qHTS in cells in absence of CPT; DT40 Tdp1-/- hTDP1 cells, no CPT, ATP luminescence, 48 h; Potency, µM (doses to about 46.2 µM), actives largely listed as inhibitors; 420,000 tested, 15% active; further: nearly all actives have a fitted effect of over 55% in size
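Chicken DT40 Tdp1-/- cells stably complemented with human TDP1 were seeded at 400 cells/well with DMSO in place of 20 nM camptothecin. After compound pinning, cells grew at least 48 hr at 37 °C; viability read by CellTiter-Glo luminescence.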
MCF10A rereplic: A quantitative high throughput screen for small molecules that induce DNA re-replication in MCF 10a normal breast cells; MCF 10A DNA re-replication, Hoechst nuclear intensity, 48 h; Potency, µM (titrated, usually from 46.1 µM), usual class: activators; 350,000 tested, 2.9% active; AID 624296, 2012; further: nearly all actives have a fitted effect of over 50% in size
SW480 rereplic: A quantitative high throughput screen for small molecules that induce DNA re-replication in SW480 colon adenocarcinoma cells; SW480 DNA re-replication, Hoechst DNA content imaging, 48 h; Potency, µM (highest dose often 46.1 µM), hits mostly activators; 340,000 tested, 1.8% active; AID 624297, 2012; further: nearly all actives have a fitted effect of over 55% in size
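Cells (250 per well) received 23 nL compound or DMSO by pin tool and were kept 48 hr at 37 C, 5% CO2. Nuclei were then stained with Hoechst for 40 min and scanned for DNA content.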
DT40 TDP1 CPT: qHTS for Inhibitors of human tyrosyl-DNA phosphodiesterase 1 (TDP1): qHTS in cells in presence of CPT; Potency, µM (highest dose often 46.2 µM), hits mostly inhibitors; chicken DT40 Tdp1-/-;hTDP1 cells + 20 nM CPT, ATP luminescence, 48 h; 420,000 tested, 12% active; further: nearly all actives have a fitted effect of over 55% in size
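Chicken DT40 Tdp1-/- cells stably complemented with human TDP1 were seeded at 400 cells/well in medium containing 20 nM camptothecin, exposed to pin-transferred compounds, and grown at 37 °C for at least 48 hr. Viability was read as ATP luminescence.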
A number is an active result; - = inactive; ? = inconclusive; . = no result given; [ ] = dose if it differs, or a comment. Rows were chosen to be rich in hits. Some 19% of all compounds tested hit in one or more screens of this group. Unless noted, the call rests on the fitted dose curve; in most records, active means well fitted curve in the direction sought with a large enough effect; inconclusive means small, poorly fitted or top-dose-only effect, or another doubt; inactive means no such curve, though single readings can be large; an effect the other way counts as inactive or inconclusive.

SMILES	IL1B secr inh	Chronic BCR inh	DT40 TDP1 no CPT	MCF10A rereplic	SW480 rereplic	DT40 TDP1 CPT
O=S(=O)(c1ccc(NC(=S)N/N=C/c2ccc(O)c(O)c2)cc1)N1CCOCC1	-	-	-	-	?	-
Nc1nc(N)nc(-c2cc(O)ccc2O)n1	?	?	5.8µM	?	?	8.2µM
Cc1ccc(CN(Cc2ccco2)c2cnc(S(C)(=O)=O)nc2C(=O)Nc2ccccc2Br)o1	.	.	8.2µM	.	.	9.2µM
COC(=O)CSC1=C(C#N)C(c2ccc(C)o2)CC(=O)N1 (configuration not stated)	-	?	2.91µM	?	5.8µM	14.6µM
COC(=O)N1CCCCC1c1cc(C(=O)NCc2ccc(Cl)c(Cl)c2)no1 (configuration not stated)	-	.	?	.	.	?
Cc1ccc2c(c1)C(O)(CC(=O)/C=C/C=C/c1ccccc1)C(=O)N2 (configuration not stated)	-55.7	?	?	?	-	?
CCOc1ccc(CCN2C(=O)C(=O)N([C@@H](CC(C)C)CN3CCC[C@H]3CN3C(=O)C(=O)NC[C@@H]3Cc3ccccc3)C[C@@H]2Cc2ccc(O)cc2)cc1	-	.	?	.	.	?
COc1ccc(C(=O)Nc2cc3c(cc2N2CCCCC2)n(C)c(=O)n3C)cc1OC	-	-	20.6µM	?	-	?
COc1ccc(NS(=O)(=O)c2ccc3oc(SC4CCOC4=O)nc3c2)cc1 (configuration not stated)	-	-	-	2.9µM	?	-
Cc1ccccc1C(=O)N1CCN=C1SCc1ccc([N+](=O)[O-])cc1	-77	?	?	-	-	-
CCOc1ccc2nc(NC(=O)COC)sc2c1	-	?	-	-	-	-
CN(C)CC/C=C1/c2cc(F)ccc2CSc2ccc(F)cc21	-	-	-	-	-	?
CC(C)NC(=O)N1CC(c2ccccc2)C(c2ccc(Cl)cc2)=N1 (configuration not stated)	-	-	18µM	-	-	12µM
CC(C)NS(=O)(=O)c1ccc(Br)c(C(=O)OC(C)C(=O)NC2CCCCC2C)c1 (configuration not stated)	-	-	?	-	?	-
COC(=O)c1c(NC(=O)c2nc3nc(C)cc(C(F)F)n3n2)sc2c1CCC2	-	?	16µM	-	-	?
c1ccc2c(N3CCCCCC3)nc(CN3CCCCC3c3nccs3)nc2c1 (configuration not stated)	.	.	?	.	.	-[9.04 µM]
C[C@@H](C(=O)NCc1ccccn1)[C@@H]1C[C@@]1(C)[C@@H](NC(=O)OCc1ccccc1)c1ccccc1	-	-	13µM	-	-	23µM
O=C(CC(C(=O)O)c1cccc(Cl)c1Cl)c1ccccc1 (configuration not stated)	-	-	-	-	-	-
Cc1ccc(-c2cc(C(=O)N/N=C/c3ccccc3)n[nH]2)o1	-	?	?	-	-	-
CCOc1ccc(NC(=O)c2cccc(N3CCCS3(=O)=O)c2)cc1	.	.	-	.	.	-
CCOc1ccccc1NC(=O)CCC(=O)Nc1nnc(C2CCCCC2)s1	-	-	-	-	-	-
CCCSc1ncc(Cl)c(C(=O)Nc2ccc(S(=O)(=O)N3CCC(C)CC3)cc2)n1	.	.	15µM	.	.	?
O=C(/C=C/Sc1ccccc1)c1ccc(Cl)cc1	-99.0	?	16.4µM	-	-	?
CCOC(=O)c1c[nH]c2ccc([N+](=O)[O-])cc12	-	.	?	-	-	-
Cc1ccc(S(=O)(=O)N2CCC3(CC2)OCCO3)s1	-	-	-	-	-	-
SMILES	IL1B secr inh	Chronic BCR inh	DT40 TDP1 no CPT	MCF10A rereplic	SW480 rereplic	DT40 TDP1 CPT
O=Cc1cccc(Oc2ncccn2)c1	-	?	-	-	-	-
CC(C)(C)c1ccc(OCCNC(=S)Nc2ccccc2)cc1	-107	-	5.8µM	-	?	2.9µM
O=C(Nc1nnc(C2CC2)s1)C1Cc2ccccc2CN1S(=O)(=O)c1cccs1 (configuration not stated)	-	-	16µM	?	-	21µM
O=c1nc(NCc2ccco2)sc2ncccc12	-	-	-	-	-	-
CC(Sc1nnc(C2CC2)n1C)C(=O)Nc1ccc(N2CCOCC2)cc1 (configuration not stated)	-	?	-	-	-	-
COc1ccc(/C=C2\SC(=S)N(CC(=O)NC3C=CS(=O)(=O)C3)C2=O)cc1 (configuration not stated)	-	-	3.7µM	-	?	6.5µM
COC(=O)[C@@]12C[C@@H](CC(=O)NCCc3ccccc3OC)C(=O)N(Cc3cccc4ccccc34)C1=CCC(C)(C)C2	-	.	?	.	.	?
Cc1ccccc1-n1ncc2c([N+](=O)[O-])cc([N+](=O)[O-])cc21	-	-	21µM	?	-[9.22 µM]	26µM
N#Cc1nc(-c2ccc(F)cc2)oc1NCCCn1ccnc1	.	-	.	.	.	.
COc1cc(NC2c3ccccc3C(=O)N2Cc2ccccc2Cl)cc(OC)c1OC (configuration not stated)	-	-	-	-	-	-
O=C(NNC(=O)c1cccc(S(=O)(=O)N2CCCCC2)c1)c1ccccc1	-	-	-	-	-	-
O=C(N/N=C/C(Cl)=C/c1ccccc1)c1cnccn1	-	-	13µM	?	?	16µM
O=C(NCc1cccnc1)C(=O)NCC1OCCN1S(=O)(=O)c1ccc(Cl)cc1 (configuration not stated)	-	-	?	-	-	-
O=Cc1cn(-c2ccccc2)nc1-c1cccnc1	-83	-	-	-	-	-
COc1ccc(CCN2CC(O)=C(c3nc4ccccc4c(=O)[nH]3)C2=N)cc1OC	-	?	18µM	-	-	?
CCOC(=O)/C(=C/c1c(C)n(C)c2ccc([N+](=O)[O-])cc12)C(C)=O	-104	?	9.2µM	15µM	?	?
Cc1ccc2nc(-c3ccccc3)c(CN3CCSCC3)n2c1	-	-	?	-	-	?
COc1cccc(-c2noc(C3CCCN(C(=O)c4ccc(F)cc4F)C3)n2)c1 (configuration not stated)	-	-	-	-	-	-
CCN(CC(=O)Nc1ccc(NC(C)=O)cc1)C(=O)CCCc1nc2ccccc2s1	-	?	-	-	-	-
CN(Cc1nnc(-c2ccc(F)cc2)o1)c1ccccc1	-	?	-	-	?	-
Cc1ccc(CNc2nc(-c3ccco3)nn2C(=O)c2ccccc2[N+](=O)[O-])cc1	.	.	18µM	.	.	?
CCC(=O)N1CCc2cc(Br)cc(S(=O)(=O)CCC(=O)N3CCN(c4ccc(OC)cc4)CC3)c21	.	.	-	.	.	-

Screening data (PubChem)
